# The list is not random: actives were taken first. Their share in the collection is about 1.6%.
# RAD54 branch = blocks human RAD54 Holliday junction branch migration; Q92698; 0.14% of 360,000 active; FAM/BHQ fluorescence; inhibition, % at 10.4 µM;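 active means mean normalized replicate activity at least 40 and at least half of replicates scoring 40 or more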;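 further: 0% = median of neutral control wells and 100% = median of positive control wells; inhibitors cause a drop in the FAM fluorescence signal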
# ABCB6 inh 2 = inhibitors of human ABC transporter ABCB6 | Q9NP58 | K562-ABCB6 porphyrin accumulation, flow cytometry, 1 h; hits give low values | fluorescence ratio to DMSO, % at 10 µM | 0.19% of 360,000 active | AID 602162;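 active means fluorescence ratio to DMSO below 75%, the collection mean minus 3 SD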;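 further: signal is porphyrin accumulated inside mitochondria; 100% equals median channel fluorescence of DMSO control wells; lower ratio means ABCB6 inhibition with less porphyrin fluorescence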
# Target sequence (Q9NP58 whole entry, looked up): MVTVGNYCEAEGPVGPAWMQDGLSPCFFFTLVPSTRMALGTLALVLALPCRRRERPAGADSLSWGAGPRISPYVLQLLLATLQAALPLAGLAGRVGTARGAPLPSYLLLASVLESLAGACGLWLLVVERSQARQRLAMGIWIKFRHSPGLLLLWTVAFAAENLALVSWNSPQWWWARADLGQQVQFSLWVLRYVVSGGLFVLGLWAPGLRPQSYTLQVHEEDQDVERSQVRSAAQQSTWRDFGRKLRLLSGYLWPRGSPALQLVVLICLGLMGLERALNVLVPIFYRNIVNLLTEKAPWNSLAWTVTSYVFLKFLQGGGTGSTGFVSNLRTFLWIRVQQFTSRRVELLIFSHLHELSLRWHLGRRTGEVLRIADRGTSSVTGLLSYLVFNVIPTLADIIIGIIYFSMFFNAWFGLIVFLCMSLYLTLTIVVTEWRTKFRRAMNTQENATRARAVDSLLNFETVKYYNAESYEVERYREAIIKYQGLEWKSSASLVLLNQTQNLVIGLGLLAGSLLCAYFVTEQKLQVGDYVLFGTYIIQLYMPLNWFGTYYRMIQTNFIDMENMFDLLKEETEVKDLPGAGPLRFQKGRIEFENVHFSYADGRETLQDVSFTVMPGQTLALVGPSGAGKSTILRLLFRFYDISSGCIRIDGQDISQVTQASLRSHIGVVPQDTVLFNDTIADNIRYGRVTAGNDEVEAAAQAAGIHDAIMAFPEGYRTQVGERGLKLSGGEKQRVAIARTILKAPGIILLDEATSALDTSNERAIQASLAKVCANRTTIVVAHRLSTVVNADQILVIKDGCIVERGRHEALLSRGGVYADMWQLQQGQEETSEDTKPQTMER
# N-glyco inh = blocks N-linked glycosylation in D54 reporter cells | reporter increase, % at 12.5 µM | 0.23% of 360,000 active | D54 ERlucT glycosylation luciferase reporter, 24 h; percent of 100 nM tunicamycin response;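 active means mean luciferase reporter signal, scaled so untreated is 0 and the glycosylation-blocking control 100, at or above a set limit in every replicate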;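 further: luciferase carries N-glycosylation sites so blocking glycosylation raises the light; 0% = median of neutral control wells and 100% = median of 100 nM tunicamycin wells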
# Myeloid diff MLP = promotes myeloid progenitor differentiation | AID 624256 | 1% of 360,000 active | calls only at 10 µM | ER-HoxA9 myeloid progenitors, lysozyme-GFP differentiation, flow cytometry;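 active means normalized GFP-positive differentiation at or above the plate's own cutoff, the solvent-only control mean plus 3 SD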;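 further: cells exposed to compound for four days before flow analysis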
# Vif inh = blocks HIV Vif function | HEK293T cells, Vif self-association by quenched fluorescence, imaging, 24 h | inhibition, % at 7.49 µM | 0.35% of 340,000 active; in the data active means inhibition above about 50%, passing the limit was not always enough
# Myeloid diff CP1 = myeloid differentiation induction. shares compounds with Myeloid diff MLP. 2% of 2,300 active. calls only. ER-HoxA9 myeloid progenitors, GFP/Mac1 double-positive flow. AID 651706;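 active means share of green or green-and-red cells above 9 and 9% in run 1 or 4 and 3% in run 2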
# GFP autofluor = counter-screen for myeloid differentiation promoters: compound fluorescence | shares compounds with Myeloid diff MLP | ER-HoxA9 myeloid progenitors, no estrogen, GFP autofluorescence flow cytometry; vehicle wells 0%, positive control 100% | fluorescence response, % (no concentration beside the values) | 7.4% of 2,300 active;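 active means over 5% cells positive for green fluorescent reporter, or over 2% positive for both it and APC stain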;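 further: range taken on the double positive population between DMSO and positive control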
# Numbers without * were called inactive; i = inactive; nt = no result given; + = active, no number.
SMILES,RAD54 branch,ABCB6 inh 2,N-glyco inh,Myeloid diff MLP,Vif inh,Myeloid diff CP1,GFP autofluor
COCC(=O)Nc1ccc2c(c1)[C@@H]1C[C@H](CC(=O)NC3CCCCC3)O[C@@H](CO)[C@@H]1O2,-13,nt,nt,nt,nt,nt,nt
COc1cc(-c2ncc3ccccn23)cc(OC)c1OC,-2,102,-6,+,-2,i,0
CCOC(=O)C1(Nc2nccs2)Sc2ccccc2NC1=O (stereo unspecified),0,100,18,+,2,i,0
Cn1cnc2nc[nH]c2c1=S,2,92,2,i,-6,nt,nt
Cc1ccc(C)c(OCC(=O)Nc2ccc3c(c2)OCO3)c1,nt,95,-1,nt,-6,nt,nt
Oc1cccc(Nc2nc(O)c(/C=C3\C=Nc4ccccc43)s2)c1,-14,134,0,+,57*,i,0
COc1ccc(N2CCN(C(=O)CCc3ccccc3OC)CC2)cc1,-1,94,0,i,-4,nt,nt
O=C(NC1CCN(Cc2ccccc2)CC1)C1CCN(S(=O)(=O)c2cccc3cccnc23)CC1,-6,95,-5,i,-6,nt,nt
Cc1nc2c(C(=O)NCc3ccc4c(c3)OCO4)cnn2c(C)c1Cc1ccc(F)cc1Cl,-18,97,-1,i,nt,nt,nt
CCOC(=O)C1CCCN(C(=O)CNS(=O)(=O)c2ccc(Br)s2)C1 (stereo unspecified),-3,99,4,+,8,i,0
C[C@@H]1CN([C@H](C)CO)C(=O)c2cc(NC(=O)NC3CCCCC3)ccc2O[C@@H](C)CCCCO[C@H]1CN(C)C(=O)NC1CCCCC1,-4,nt,nt,nt,nt,nt,nt
CCOc1ccccc1C(=O)Nn1c(C2CCC2)nc2ccccc2c1=O,-11,94,2,+,0,i,0
C=CCSc1nc2sc(C)c(C)c2c(=O)n1CC=C,-2,97,nt,i,nt,nt,nt
CCc1nc2ccc(C(=O)NCCc3ccc(OC)cc3)cc2nc1CC,0,80,1,i,5,i,0
C[C@@H]1CCCCO[C@@H](CN(C)S(=O)(=O)c2cn(C)cn2)[C@@H](C)CN([C@@H](C)CO)C(=O)c2cc(NS(=O)(=O)c3cccs3)ccc2O1,4,nt,nt,nt,nt,nt,nt
CCOC(=O)c1sc(NC(=O)C(CC)Sc2nnc3c4ccccc4n(C(C)C)c3n2)nc1C (stereo unspecified),2,93,-3,i,8,nt,nt
CC(C)NC(=O)Nc1ccc2c(c1)C(=O)N(C)[C@H]1CC[C@@H](CC(=O)NC3CCCCC3)O[C@H]1CO2,1,nt,nt,nt,nt,nt,nt
Cc1cccc(CS(=O)(=O)c2ncc(Cl)c(C(=O)NCc3ccc4c(c3)OCO4)n2)c1,-4,97,-10,i,-1,nt,nt
CCN1/C(=N\N)c2cccc3cccc1c23,nt,508,-8,+,3,i,94*
CO[C@H]1CN(C)C(=O)c2cc(NC(C)=O)ccc2OC[C@H](C)N(Cc2cccnc2)C[C@@H]1C,20,nt,nt,nt,nt,nt,nt
CC1CCN(c2ccc3nnc(CCC(=O)Nc4ccc(F)cc4)n3n2)CC1,7,100,1,i,-4,nt,nt
CCN(CC)CCNc1ccnc2cc(Cl)ccc12,39,102,7,i,7,nt,nt
N/C(=N\OC(=O)C12CC3CC(CC(C3)C1)C2)c1cccnc1,-3,102,0,i,-2,i,0
C[C@H](CO)N1C[C@H](C)[C@H](CN(C)S(=O)(=O)c2ccc(F)cc2)OCCCC[C@H](C)Oc2ccc(NC(=O)Nc3ccccc3)cc2C1=O,4,nt,nt,nt,nt,nt,nt
O=C(c1ccccc1)c1cc2ccccc2oc1=O,-2,100,1,i,-10,nt,nt
SMILES,RAD54 branch,ABCB6 inh 2,N-glyco inh,Myeloid diff MLP,Vif inh,Myeloid diff CP1,GFP autofluor
S=c1nc(C2COc3ccccc3O2)[nH][nH]1 (stereo unspecified),-3,105,3,i,-11,nt,nt
O=C(c1cccs1)N1C[C@@H](n2cc(-c3ccc(F)cc3)nn2)[C@H](O)C[C@@H]1c1ccc(Cl)cc1,11,99,5,i,5,i,1
C[C@H]1CCCCO[C@H](CN(C)Cc2ccc3c(c2)OCO3)[C@@H](C)CN([C@@H](C)CO)C(=O)c2cc(NS(=O)(=O)c3ccc(Cl)cc3)ccc2O1,-6,nt,nt,nt,nt,nt,nt
CO[C@H]1CN(C)C(=O)c2ccc(NC(=O)c3cc(C)on3)cc2OC[C@H](C)N(CC2CC2)C[C@@H]1C,9,nt,nt,nt,nt,nt,nt
CCc1nc2ccccc2c(C(=O)O)c1C,-1,102,2,i,0,nt,nt
CCOC(=O)CC1C(=O)NCCN1C(=O)c1ccc(C)cc1 (stereo unspecified),-10,96,1,i,1,nt,nt
COc1ccccc1NC(=O)N[C@H]1CC[C@H](CCn2cc(-c3ccccc3OC)nn2)O[C@@H]1CO,0,nt,nt,nt,nt,nt,nt
COC(=O)C(C(=O)OC)c1ccccc1NS(=O)(=O)c1ccc(C)cc1,nt,nt,nt,i,nt,nt,nt
N#CC1C(=O)NC(=O)C(C#N)C12CCCCC2 (stereo unspecified),nt,90,nt,i,nt,nt,nt
C[C@@H]1CCCCO[C@@H](CN(C)Cc2ccc(C(F)(F)F)cc2)[C@@H](C)CN([C@@H](C)CO)C(=O)c2cc(NS(C)(=O)=O)ccc2O1,-5,nt,nt,nt,nt,nt,nt
COCC(=O)N1C[C@@H](C)[C@@H](OC)CN(C)C(=O)c2cc(NC(=O)C3CCC3)ccc2OC[C@H]1C,11,nt,nt,nt,nt,nt,nt
O=C(Nc1ccc(-c2nc3c(ccc4ccccc43)o2)cc1)c1ccco1,-9,95,1,+,-8,i,0
CN1C(=O)N2CN(C3CCCCC3)CN3C(=O)N(C)C1C23 (stereo unspecified),12,105,2,i,nt,i,0
O=C(CCCN1C(=O)/C(=C/c2ccco2)SC1=S)Nc1cccc(C(=O)O)c1,nt,97,-1,i,6,+,0
COc1ccc(C(CCNCc2ccc(F)cc2)c2ccc(F)cc2)cc1 (stereo unspecified),nt,91,-2,i,21,nt,nt
CCOC(=O)Nc1ccc(C)cc1NC(=O)OCC,-9,110,0,i,-4,nt,nt
CCCC1CCC(C(=O)Nn2c(C)nc3ccccc3c2=O)CC1 (stereo unspecified),1,105,3,i,-3,nt,nt
C[C@@H](NC(=O)[C@@H]1[C@@H](CO)[C@@H]2Cn3c(cccc3=O)[C@H]1N2Cc1cccnc1)c1ccccc1,-1,nt,nt,nt,nt,nt,nt
CCc1ccc(C(=O)C(C)OC(=O)Cc2n[nH]c(=O)c3ccccc23)cc1 (stereo unspecified),-8,104,15,+,-5,i,0

# High-throughput results: PubChem BioAssay, several laboratories
